# An excerpt weighted towards active compounds, which were near 2.7% of everything screened.
# MsrA inh – bovine MsrA inhibition; purified bovine MsrA, absorbance read-out; inhibition, % at 15.5 µM; 360,000 tested, 0.75% active; AID 651718
# rCAG binder – molecules binding r(CAG) RNA repeats; r(CAG) RNA repeat, TO-PRO-1 dye displacement fluorescence; inhibition, % at 3 µM; 370,000 tested, 1.3% active; AID 651821;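 active = inhibition above the plate cutoff, the mean of all test compounds on that plate plus 3 SD, cut at about 35% in these data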;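 note: higher means more dye released from RNA so lower well fluorescence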
# bovine MsrA act – bovine methionine sulfoxide reductase A activation; activation, % at 10.6 µM; 360,000 tested, 0.3% active; purified bovine MsrA, absorbance read-out; in the data active = activation above about 7.5%
# NadD inh – blocks S. aureus nicotinate mononucleotide adenylyltransferase | purified NadD enzyme, colorimetric absorbance read-out | inhibition, % at 20 µM | 360,000 tested, 0.78% active | AID 602399; in the data active = inhibition above about 26%
# MsrA inh confirm – bovine MsrA inhibition, confirmed | inhibition, % at 15.5 µM | shares compounds with MsrA inh | 2,300 tested, 41% active | purified bovine MsrA, absorbance read-out;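 note: coupled to thioredoxin reductase with NADPH and selenocystamine and DMSO as substrate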
# Hits are given with their value; n = inactive; x = not tested or not shown. Cut-off read from the data, not from the text of the source, unless noted: active = inhibition above about 4.5%; inactive = the rest.
SMILES,MsrA inh,rCAG binder,bovine MsrA act,NadD inh,MsrA inh confirm
O=C(O)c1ccc2c(=O)n3c(nc2c1)/C(=C/c1cccc(O)c1)CC3,5.0,n,n,n,n
CCSc1nc(C2CC2)cc(-c2ccco2)c1C#N,n,n,n,n,x
Oc1ccc(/C=N/NC(=S)Nc2cccnc2)cc1,7.9,n,n,n,6.2
NC(=O)Nn1c(CCC(=O)O)ccc1-c1ccc(Cl)cc1,n,n,n,n,x
O=c1[nH]c(=S)[nH]cc1S(=O)(=O)c1cccc(Cl)c1,5.8,n,n,n,n
COc1cc(/C=N/NC(=O)c2c(C)nnn2-c2nonc2N)ccc1O,5.0,n,n,n,n
CC(=O)N1CCOc2ccc(S(=O)(=O)NC[C@H]3O[C@@H](n4ccc(N)nc4=O)[C@H](O)[C@@H]3O)cc21,n,n,n,n,x
CC(=O)c1sc(NC(=O)c2ccc(Br)o2)nc1C,5.6,n,n,n,n
COc1ccc(NC(=O)/C=C/c2ccco2)cn1,4.9,n,n,n,n
COc1ccc(CC(N)c2csc(NC(=O)Nc3ccc(OC)cc3)n2)cc1 (centres undefined),n,n,n,n,x
CN(C)/C=C1/N=C(c2ccccc2)OC1=O,7.3,n,n,n,6.9
O=C(Cc1ccccc1)Nc1ccc(N2CCOCC2)cc1,n,n,n,n,x
CCCCOC(=O)C1CN(c2ccccc2)N=C1C(=O)OCC (centres undefined),53,n,n,n,n
CCCCCC(=O)NC(=S)Nc1ccc2oc(=O)ccc2c1,n,n,n,n,x
COC(=O)[C@]12C=CCN1[C@H](c1ccccc1)c1c(c3ccccc3n1S(=O)(=O)c1ccc(C)cc1)C2,x,n,x,x,x
Cc1nnn(-c2nonc2N)c1C(=O)N/N=C/c1ccccc1O,n,n,n,n,x
CC(C)(C)OC(=O)NCCCc1ccc2c(c1)[C@]1(CCC[C@@H](OCc3ccccc3)[C@@H]1NC(=O)CCc1ccccc1)C(=O)N2Cc1ccccc1,x,n,x,x,x
O=C(CCCN1C(=O)c2cccc3cccc(c23)C1=O)Nc1nccs1,n,n,n,n,x
O=C(O)Cc1ccc(C(=O)c2ccc(Cl)cc2Cl)s1,n,n,n,n,x
Oc1[nH]c2ccccc2c1C=Nc1ccccc1,5.1,n,n,n,n
Cc1cnc(-c2nc3ccccc3n2C(C(=O)NC(C)(C)C)c2cc3ccccc3o2)cn1 (centres undefined),n,n,x,x,x
COc1cc(/C=N/NC(=S)Nc2cccc(C(=O)O)c2)cc(OC)c1OC,5.1,n,n,n,n
Cc1c(C(=O)O)cccc1-c1ccc(/C=N/n2cnnc2)o1,6.5,n,n,n,4.7
CC(CC(=O)c1ccccc1)=NCCCN=C(C)CC(=O)c1ccccc1,5.2,n,n,n,n
COc1cc(/C=N\NC(=O)c2c(C)nc3cc(C)ccn23)ccc1O,7.1,n,n,n,6.4
SMILES,MsrA inh,rCAG binder,bovine MsrA act,NadD inh,MsrA inh confirm
Cc1ccc(NC(=O)CN2C(=O)NC(C)(C3CC3)C2=O)c([N+](=O)[O-])c1 (centres undefined),9.4,n,n,n,6.0
O=C(NCC(=O)N1CC(O)CC1C(=O)N1CCCC1C(=O)OCc1ccccc1)OCc1ccccc1 (centres undefined),n,n,n,n,x
O=C(O)c1cc(O)c2c(c1)C(=O)c1cccc(O)c1C2=O,4.7,n,n,n,16.9
COc1cc(C)nc(N(Cc2ccccc2)S(=O)(=O)c2ccccc2)n1,5.6,n,n,n,n
C#CCn1c(=NC(=O)c2ccccc2[N+](=O)[O-])sc2cc(S(C)(=O)=O)ccc21,n,n,n,n,x
O=C(N/N=C/C=C/c1ccccc1)c1cccnc1,5.3,n,n,n,4.9
Cc1ccc(/C=C(\C#N)C(=O)NC(C)C)o1,6.1,n,n,n,5.0
COc1cc(/C=N/NC(=O)c2ccc3c(c2)OCO3)ccc1O,6.3,n,n,n,n
CN(Cc1ccccc1)C(=O)c1cccc(NC(=O)Cc2ccc(NC(=O)C3CCCN(C(=O)C4CC4)C3)cc2)c1 (centres undefined),n,n,n,n,x
O=C(c1ccco1)N1CCN(CC(O)Cn2c3ccccc3c3ccccc32)CC1 (centres undefined),n,n,n,n,x
Cc1ccc(-c2cc(-c3nnc(SCC(=O)N4CCOCC4)n3N)[nH]n2)cc1,x,n,x,x,x
Cc1cccc(NS(=O)(=O)c2nnc(NC(=O)c3cccc(C)c3)s2)c1,n,n,n,n,x
CCOC(=O)c1c(-c2ccccc2)c2cc(OC)ccc2n1CCCN(C)C,n,n,n,n,x
Cc1ccc(NC(=O)CSCC(=O)N(C)Cc2ccc(Cl)c(Cl)c2)cc1,n,n,n,n,x
O=C(CNc1cc(S(=O)(=O)N2CCOCC2)ccc1N1CCCC1)N1CCc2ccccc21,n,n,n,n,x
COC(=O)CSC1=C(C#N)C(=O)NC2(CCCCC2)S1,5.7,n,n,n,n
COc1ccc(C)cc1C(=O)CCC(=O)N1CCN(c2ccccc2F)CC1,n,n,n,n,x
C=CCn1c(O)c(C2=c3ccccc3=NC2=O)c2ccccc21,n,n,n,n,x
COc1cccc(/C=C2/NC(=O)N(CC(=O)Nc3ccc(C)cc3)C2=O)c1OCc1cccc(C(=O)O)c1,n,n,n,n,x
Cc1noc(C)c1NC(=O)N(C)C[C@@H]1Oc2ccc(NC(=O)Cc3cn(C)c4ccccc34)cc2CC(=O)N([C@H](C)CO)C[C@@H]1C,n,n,n,n,x
CCc1ccc(S(=O)(=O)/N=C2\C=C(Nc3ccc(C(=O)O)cc3)C(=O)c3ccccc32)cc1,64,89,n,n,69
COc1cc(/C=N/NC(=O)c2ccncc2)ccc1OCCN1CCCCC1,5.4,n,n,n,n
COc1ccc2cc(-c3nc4ccccc4n3C)c(=O)oc2c1,4.9,n,n,n,n

# Bioassay records deposited in PubChem BioAssay by several laboratories.
